# M1 ag parental – counter-screen for M1 agonists: effect in parental CHO-K1 cells. activation, % at 3 µM. Fluo-8 calcium fluorescence; scaled to maximal ATP response, vehicle zero. AID 602248. actives 0.48% (n = 360,000); in the data active = activation above about 15%;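 also: untransfected CHO-K1 host cells lacking M1 receptor as counterscreen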
# CHO-K1 Ca antag – nonselective inhibitor or artifact in parental CHO-K1 cells | actives 0.6% (n = 360,000) | inhibition, % at 3 µM | AID 602250 | ATP-induced calcium, Fluo-8 fluorescence;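 active = inhibition above a per-plate cutoff, the plate's mean sample inhibition plus 3 SD, cut at about 24% in these data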;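 also: 0% = DMSO plus EC80 ATP and 100% = DMSO alone without ATP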
# ANO1 block – mouse TMEM16A channel inhibition, primary screen. Q8BHY3. actives 1.2% (n = 310,000). HEK293 TMEM16A/YFP iodide influx fluorescence, ionomycin. AID 588511. normalized B-score (activity score, 25-100; higher = stronger inhibition) at 10 µM;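 active = ratio plate-corrected score three or more library SD toward inhibition, starting fluorescence score within five deviations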;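 also: score derived from kinetic fluorescence span divided by baseline fluorescence per well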
# Target sequence (Q8BHY3 whole entry, looked up): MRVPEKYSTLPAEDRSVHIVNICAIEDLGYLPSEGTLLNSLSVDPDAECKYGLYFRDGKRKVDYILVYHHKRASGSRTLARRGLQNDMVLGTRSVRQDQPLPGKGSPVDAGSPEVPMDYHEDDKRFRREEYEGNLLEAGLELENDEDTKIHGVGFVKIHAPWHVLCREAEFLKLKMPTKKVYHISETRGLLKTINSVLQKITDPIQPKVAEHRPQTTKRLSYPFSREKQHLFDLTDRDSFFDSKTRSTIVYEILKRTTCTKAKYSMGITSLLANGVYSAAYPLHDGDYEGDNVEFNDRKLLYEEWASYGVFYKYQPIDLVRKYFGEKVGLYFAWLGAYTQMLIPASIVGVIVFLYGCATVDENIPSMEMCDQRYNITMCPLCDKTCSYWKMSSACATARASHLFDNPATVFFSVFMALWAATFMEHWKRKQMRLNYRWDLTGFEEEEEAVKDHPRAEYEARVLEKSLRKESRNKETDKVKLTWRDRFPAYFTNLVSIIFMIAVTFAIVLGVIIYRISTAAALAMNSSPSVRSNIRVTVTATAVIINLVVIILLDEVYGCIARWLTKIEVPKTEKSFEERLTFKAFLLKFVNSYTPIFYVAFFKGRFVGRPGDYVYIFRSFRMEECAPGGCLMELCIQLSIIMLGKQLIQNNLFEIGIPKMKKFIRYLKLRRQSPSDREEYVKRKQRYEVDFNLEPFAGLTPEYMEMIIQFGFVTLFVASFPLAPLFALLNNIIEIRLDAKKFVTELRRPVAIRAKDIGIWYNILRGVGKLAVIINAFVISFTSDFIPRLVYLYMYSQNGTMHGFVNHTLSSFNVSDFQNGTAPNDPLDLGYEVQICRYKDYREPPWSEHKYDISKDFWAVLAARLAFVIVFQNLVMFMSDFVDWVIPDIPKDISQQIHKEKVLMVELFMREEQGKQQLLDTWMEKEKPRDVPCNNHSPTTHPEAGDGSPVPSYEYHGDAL
# NTR1 agonist – agonists of human neurotensin receptor NTR1. P30989. actives 0.17% (n = 330,000). AID 493036. NTR1-U2OS beta-arrestin-GFP spot imaging, agonist mode. activation, % at 20 µM;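 active = activation at or above 40% of the spot to cytoplasm intensity ratio, with at least 20 cells analyzed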;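 also: 0% = DMSO without peptide and 100% = 100 nM NTR1 peptide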
# ANO1 activ – activators or potentiators of mouse TMEM16A chloride channel. HEK293 TMEM16A/YFP-H148Q/I152L, iodide quench fluorescence; active compounds read low. B-score at 10 µM. actives 0.3% (n = 340,000);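 active = fluorescence-ratio B-score plate-corrected deviation score at least 3 library SD below zero, with starting fluorescence score within 5 deviations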;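 also: channel opened by trigger with iodide after compound preincubation; score built on the fluorescence ratio of max minus min over baseline; more negative score means more quench and so TMEM16A activation or potentiation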
# M1 PAM parental – counter-screen for M1 PAMs: effect in parental CHO-K1 cells. ATP EC20, Fluo-8 calcium fluorescence; 0% at ATP EC20, 100% at ATP max. activation, % at 3 µM. actives 0.02% (n = 360,000). AID 602247;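 active = activation above the run cutoff, the mean activation of all test compounds plus 3 SD, cut at about 40% in these data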;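 also: peak over basal fluorescence ratio in a 140 s read after ATP addition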
# Starred values were filed as active, the others as inactive; i = inactive; x = not tested or not shown. The list is not random: actives were taken first. Their share in the collection is about 2.2%.
SMILES,M1 ag parental,CHO-K1 Ca antag,ANO1 block,NTR1 agonist,ANO1 activ,M1 PAM parental
CCCCCCCC(=O)NNC(=O)Cc1ccccc1,0,-7,i,-1,i,5
Cc1ccc(-c2nc(Nc3cccc(C)c3)sc2CC(=O)O)cc1,1,26*,i,-2,i,-11
NS(=O)(=O)c1ccc(NC(=S)N2CCN(Cc3ccc(Cl)c(Cl)c3)CC2)cc1,19*,2,i,3,i,19
Cn1c(SCC(=O)NC2CCCCC2)nnc1C(F)(F)F,0,-15,x,x,x,13
COC(=O)c1ccc(CSc2nnnn2-c2ccc(C)cc2C)o1,2,13,i,3,i,-18
Cc1cc(C(=O)CS(=O)(=O)c2ccc(F)cc2)cc(C)c1O,2,-5,i,-1,i,-3
CCOC(=O)c1c(C)n(C)c2cc(-c3cccc(C(F)(F)F)c3)c(O)cc12,-1,27*,i,2,i,-14
CCOC(=O)c1c(NC(C)=O)sc2c1CCC(C=O)=C2Sc1ccccc1,0,-8,i,6,i,14
COc1ccc(Cl)cc1NC(=O)CN(C)C(=O)c1cc(-c2ccncc2)nc2ccccc12,10,3,i,1,i,-5
CC(C(=O)Nc1ccc(F)cc1Cl)N1CCN(S(=O)(=O)c2cccs2)CC1 (stereo unspecified),0,-9,x,2,-21*,21
Cc1cc(C(=O)NCc2ccc3c(c2)OCO3)ccc1[N+](=O)[O-],23*,-12,i,1,i,8
CC1(C)Oc2ccc3ccc(=O)oc3c2/C(=C/Nc2cccc(O)c2)C1=O,1,29*,i,13,i,-10
OC(c1cc(-c2ccc(C(F)(F)F)cc2)nc(C(F)(F)F)c1)C1CCCCN1 (stereo unspecified),18*,14,i,31,i,15
COC(=O)Nc1cc(C)nc2ccccc12,0,1,i,0,i,10
CCCCNC(=O)C[C@@H]1C[C@@]2(C(=O)OC)CCCCC=C2N(CCC2=CCCCC2)C1=O,5,-6,x,x,x,12
COc1ccccc1N1C(=O)c2cccc3c(N(C)CCO)ccc(c23)C1=O,13,-1,i,1,i,7
COc1ccc(C(=O)NCCn2ccc3ccccc32)c(OC)c1,2,-35,i,-1,i,41*
Cc1ccc(S(=O)(=O)N2CCCN(c3nc4cc(C)ccc4cc3C#N)CC2)cc1,0,6,i,2,-14*,-8
O=C(NNC(=O)C1CC(=O)N(c2ccc3c(c2)OCCO3)C1)c1ccc(F)cc1 (stereo unspecified),0,27*,i,0,i,-36
COc1cc(CNCCc2c[nH]c3ccccc23)ccc1OCc1ccccc1F,0,-3,i,6,i,-10
Cc1nc([N+](=O)[O-])c(SCC(O)CCl)n1Cc1ccc(Cl)cc1 (stereo unspecified),23*,15,i,0,i,13
O=C(CSc1ccc(Cl)cc1)NNC(=O)c1ccncc1,0,-2,x,-1,i,3
CCOC1=C2[C@H](c3ccc(Cl)cc3)N(S(=O)(=O)c3ccc(C)cc3)C[C@H]2n2c(=O)n(-c3ccccc3)c(=O)n2C1,0,15,x,x,x,-3
Cc1ccnc(NS(=O)(=O)c2ccc(NC(=O)Cc3cccs3)cc2)n1,0,-12,i,-2,i,15
CCC1(C2C=COC=C2)NC(=O)NC1=O (stereo unspecified),1,-17,x,x,x,16
SMILES,M1 ag parental,CHO-K1 Ca antag,ANO1 block,NTR1 agonist,ANO1 activ,M1 PAM parental
CN1CCN(CCCNC(=O)c2cc3c(=O)n(C)c4ccccc4c3s2)CC1,0,29*,i,2,i,-7
O=C1CC(c2ccsc2)Sc2ccccc2N1 (stereo unspecified),20*,7,i,0,i,12
C(=C\c1ccco1)/C1=NN(c2ccccc2)C(c2ccco2)C1 (stereo unspecified),4,18,i,0,i,-14
CC1Cc2ccccc2N1C(=O)CSc1nnc2n1C(C)(C)Cc1ccccc1-2 (stereo unspecified),3,1,i,0,i,7
O=C(NC1CCCCC1)c1ccc(S(=O)(=O)c2ccccc2Cl)c([N+](=O)[O-])c1,x,x,i,5,x,x
COc1ccccc1C(CCN(Cc1ccccc1)C(C)=O)c1ccco1 (stereo unspecified),0,5,i,2,-9.1*,-11
CC(C)C[C@H]1CN=C(Nc2ccccc2)N1CCc1cccc(F)c1,85*,43*,x,2,-5.2*,-23
COc1ccccc1C(=O)N1CCN(Cc2ccc3c(c2)OCO3)CC1,0,12,i,1,-14*,-6
COc1cccc(CC(=O)Nc2ccc(S(=O)(=O)N3CCCCC3)cc2)c1,2,-12,x,-2,i,12
CCn1c(-c2ccccc2)c[nH]c1=S,0,5,i,0,i,-2
CC(NC(=O)COC(=O)Cc1ccsc1)c1ccccc1 (stereo unspecified),18*,2,i,-1,i,16
Oc1ccc(Br)cc1CNc1cnc2ccccc2c1,4,1,i,6,i,5
CN1CCN([C@H]2CS(=O)(=O)N[C@@H]2COCc2ccccc2)CC1,0,23,x,x,x,-8
CC1=C(C)/C(=N\OS(=O)(=O)c2ccc(C)cc2)C=CC1=O,7,34*,25*,x,-4.8*,-10
O=C(NC1CCCC1)C(c1ccccc1F)N(C(=O)Cc1cccs1)c1ccc2c(c1)OCCO2 (stereo unspecified),24*,3,i,1,i,12
O=C(Nc1ccc(OC(=O)c2ccco2)cc1)c1ccco1,0,28*,i,0,i,-5
CCNC(=O)C1(C)CCCN1C(=O)c1cc(OC)c(OC)c(OC)c1 (stereo unspecified),1,-16,x,x,x,10
OC(c1ccc(F)c(F)c1)c1nc(-c2ccc3c(c2)OCO3)cs1 (stereo unspecified),2,-12,x,x,x,23
COc1ccc(-c2ccc(C(=O)Nc3cc(OC)c(OC)c(OC)c3)c3occc23)c(C)c1,0,-3,x,x,x,3
COc1ccccc1NC(=O)COC(=O)C1CCCC1,-1,12,x,0,i,-2
CCc1ccc(N(C(=O)c2ccoc2C)C(C(=O)NC2CCCC2)c2ccc(OC)cc2)cc1 (stereo unspecified),-1,28*,i,6,i,-14
Cc1ccc(S(=O)(=O)/N=C2/NC(=O)/C(=C/c3ccccc3)S2)cc1,1,-10,100*,1,i,2
CC(=NN1CC(=O)NC1=O)c1ccc([N+](=O)[O-])o1,2,-8,x,x,i,6
